Results published in PubChem BioAssay.
Potency and affinity values are given separately. Records with an inconclusive call do not appear. Calls of active or inactive are those of the source.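 The calls were made as follows, unless noted: active = a dose-response fit showing signal loss, with half-maximal concentration no higher than twice the top tested dose; inconclusive = flat fit between 30% and 70% signal loss, or poor fit; inactive = the rest.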

What was measured:
[1] = fungal growth arrest, C. neoformans – Alamar Blue, cherry-picks, dose response (AID 686998;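 active = falling signal with fitted half-maximal potency no higher than twice the top valid tested dose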)
[2] = C. neoformans lysis by adenylate kinase leakage – AK release luminescence, cherry-picks, dose response (AID 687000;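 active = fitted dose curve reaches 40% lysis signal rise at or below the highest valid concentration tested for that sample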;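 also: luminescent detection of adenylate kinase leaking from lysed yeast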)
[3] = viability loss in HepG2 hepatoma cells – cell-based, cherry-picks, set 2, cytotoxicity control, dose response (AID 687002)
[4] = viability loss in HeLa cells – cell-based, ATP luminescence, cherry-pick samples, cytotoxicity control, dose response (AID 687004;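 active = a fitted half-maximal concentration no higher than twice the top valid tested dose, with signal falling as cells die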)

Measured: outcome

CC(C)NC(=O)N(C)C[C@H]1OCCCC[C@@H](C)Oc2ccc(NC(=O)c3ccccc3)cc2C(=O)N([C@@H](C)CO)C[C@@H]1C
inactive: [1] | [2] | [3] | [4]

COc1ccc(N2CCN(C(=O)CSc3ncnc4c3cnn4-c3ccc(OC)cc3)CC2)cc1
inactive: [1] | [2] | [3] | [4]

COc1cc(CNC(C)(C)C)ccc1OCC(=O)NC(C)(C)C
inactive: [1] | [2] | [3] | [4]

C[C@H](CO)N1C[C@H](C)[C@@H](CN(C)C(=O)C2CCOCC2)Oc2ncc(C#CCc3ccccc3)cc2C1=O
inactive: [1] | [2] | [3] | [4]

CO[C@H]1CN(C)C(=O)c2cc(NC(=O)c3ccccc3F)ccc2OC[C@H](C)N(C(C)=O)C[C@H]1C
inactive: [1] | [2] | [3] | [4]

COc1ccc(S(=O)(=O)Nc2ccc3c(c2)C(=O)N([C@@H](C)CO)C[C@H](C)[C@@H](CN(C)C)OCCCC[C@H](C)O3)cc1
inactive: [1] | [2] | [3] | [4]

Cc1cccc(C)c1NC(=O)C(C)N1CCCC1 (stereo not given)
inactive: [1] | [2] | [3] | [4]

CNC[C@H]1Oc2c(NS(=O)(=O)c3cccs3)cccc2C(=O)N([C@H](C)CO)C[C@@H]1C
inactive: [1] | [2] | [3] | [4]

CCCNC(=O)C[C@@H]1CC[C@@H]2[C@@H](COc3ccc(NC(=O)CCC)cc3C(=O)N2C)O1
inactive: [1] | [2] | [3] | [4]

Cc1noc(C)c1S(=O)(=O)Nc1ccc2c(c1)CC(=O)N([C@@H](C)CO)C[C@H](C)[C@@H](CN(C)S(=O)(=O)c1cn(C)cn1)O2
inactive: [1] | [2] | [3] | [4]

CCC(=O)N1[C@@H]2Cn3c(cccc3=O)[C@H]1[C@@H](C(=O)NCc1ccccc1)[C@@H]2CO
inactive: [1] | [2] | [3] | [4]

C[C@H](CO)N1C[C@H](C)[C@H](CN(C)C(=O)c2ccccn2)Oc2ncc(-c3ccccc3)cc2C1=O
inactive: [1] | [2] | [3] | [4]

C[C@H]1CN([C@@H](C)CO)C(=O)c2cccc(N(C)C)c2O[C@@H]1CN(C)C(=O)Nc1cccc2ccccc12
inactive: [1] | [2] | [3] | [4]

COc1ccc(NC(=O)N(C)C[C@H]2OCCCC[C@@H](C)Oc3ccc(N(C)C)cc3C(=O)N([C@H](C)CO)C[C@H]2C)cc1
inactive: [1] | [2] | [3] | [4]

C[C@@H](O)C#Cc1ccc([C@@H]2[C@H](CO)N3CCCCN(CC4CC4)C[C@@H]23)cc1
inactive: [1] | [2] | [3] | [4]

CC(C)NC(=O)Nc1cccc2c1O[C@H](CN(C)C)[C@H](C)CN([C@@H](C)CO)C2=O
inactive: [1] | [2] | [3] | [4]

O=C(Cc1cccs1)N1CCN(c2ccccc2)CC1
inactive: [1] | [2] | [3] | [4]

Cc1noc(C)c1NC(=O)Nc1cccc2c1O[C@H](CN(C)S(=O)(=O)c1cn(C)cn1)[C@H](C)CN([C@H](C)CO)C2=O
inactive: [1] | [2] | [3] | [4]

Cc1cccc(C)c1NC(=O)C(CCc1ccccc1)N1CCN(CCN(C)C)CC1 (stereo not given)
inactive: [1] | [2] | [3] | [4]

CO[C@@H]1CN(C)C(=O)c2ccc(NC(C)=O)cc2OC[C@@H](C)N(C(=O)c2ccccn2)C[C@H]1C
inactive: [1] | [2] | [3] | [4]

C[C@@H]1CN([C@@H](C)CO)C(=O)c2cc(N(C)C)ccc2O[C@@H]1CN(C)C(=O)Nc1ccc(C(F)(F)F)cc1
inactive: [1] | [2] | [3] | [4]

CCCNC(=O)Nc1ccc2c(c1)C(=O)N(C)C[C@@H](OC)[C@@H](C)CN(C(=O)CC)[C@H](C)CO2
inactive: [1] | [2] | [3] | [4]

O=C(Nc1ccc(Cl)c([N+](=O)[O-])c1)c1ccco1
inactive: [1] | [2] | [3] | [4]

N#Cc1ccc(-c2ccc3c(c2)[C@@H]2[C@@H](CCN2C(=O)Cc2ccccc2)[C@@H](CO)N3)cc1
inactive: [1] | [2] | [3] | [4]

O=C(NC(=S)Nc1ccc(CN2CCOCC2)cc1)c1ccc([N+](=O)[O-])cc1
inactive: [1] | [2] | [3] | [4]

C[C@@H]1CN([C@@H](C)CO)C(=O)c2cc(NS(=O)(=O)c3cn(C)cn3)ccc2O[C@@H](C)CCCCO[C@H]1CN(C)C
inactive: [1] | [2] | [3] | [4]

Cc1cccc(C)c1NC(=O)CNC(=O)C1CCCC1
inactive: [1] | [2] | [3] | [4]

CC(C)C#Cc1ccc2c(c1)O[C@H](CN(C)C(=O)Cc1ccccn1)[C@H](C)CN([C@H](C)CO)S2(=O)=O
inactive: [1] | [2] | [3] | [4]

CC(C)(C)SCCNC(=O)CN(c1ccccc1)S(=O)(=O)c1ccc(F)cc1
inactive: [1] | [2] | [3] | [4]

C[C@@H]1CN([C@H](C)CO)C(=O)c2cc(N(C)C)ccc2O[C@@H]1CN(C)C(=O)Nc1ccc(C(F)(F)F)cc1
inactive: [1] | [2] | [3] | [4]

C[C@@H]1CN([C@H](C)CO)C(=O)c2cc(-c3ccc(C#N)cc3)cnc2O[C@@H]1CN(C)C(=O)Nc1ccc(F)cc1
inactive: [1] | [2] | [3] | [4]

O=C(Nc1ccccc1)N[C@@H]1CC[C@@H](CCNC(=O)c2ccccc2F)O[C@H]1CO
inactive: [1] | [2] | [3] | [4]

CNC(=O)C[C@@H]1CC[C@@H]2[C@H](COC[C@H](O)CN2S(=O)(=O)c2cccc(Cl)c2)O1
inactive: [1] | [2] | [3] | [4]

CNC[C@H]1Oc2ccc(NC(=O)Cc3cn(C)c4ccccc34)cc2CC(=O)N([C@@H](C)CO)C[C@H]1C
inactive: [1] | [2] | [3] | [4]

CO[C@@H]1CN(C)C(=O)c2ccc(NC(=O)NC(C)C)cc2OC[C@H](C)NC[C@@H]1C
inactive: [1] | [2] | [3] | [4]

CO[C@H]1CN(C)C(=O)c2ccc(NC(C)=O)cc2OC[C@H](C)N(C(=O)c2ccncc2)C[C@@H]1C
inactive: [1] | [2] | [3] | [4]

C[C@@H]1CN([C@H](C)CO)C(=O)c2cc(-c3cccc(F)c3)cnc2O[C@H]1CN(C)Cc1ccccc1
inactive: [1] | [2] | [3] | [4]

CCCNC(=O)N1C[C@H](O)COC[C@H]2O[C@H](CC(=O)N3CCN(C)CC3)CC[C@@H]21
inactive: [1] | [2] | [3] | [4]

CCS(CC)=NS(=O)(=O)c1ccc(NC(C)=O)cc1
inactive: [1] | [2] | [3] | [4]

C[C@@H]1CCCCO[C@@H](CN(C)S(=O)(=O)c2cccs2)[C@H](C)CN([C@@H](C)CO)C(=O)c2cc(NC(=O)CCC(F)(F)F)ccc2O1
inactive: [1] | [2] | [3] | [4]

Cc1noc(C)c1S(=O)(=O)N(C)C[C@@H]1Oc2c(NC(=O)c3cnccn3)cccc2C(=O)N([C@@H](C)CO)C[C@@H]1C
inactive: [1] | [2] | [3] | [4]

CCC(=O)Nc1ccc2c(c1)C(=O)N(C)C[C@@H](OC)[C@H](C)CN[C@@H](C)CO2
inactive: [1] | [2] | [3] | [4]

C[C@@H]1CN([C@@H](C)CO)C(=O)CCCn2cc(nn2)CO[C@@H]1CN(C)C(=O)CCCN(C)C
inactive: [1] | [2] | [3] | [4]

CCC(C)(NC=O)C(=O)Nc1c(C)cccc1C (stereo not given)
inactive: [1] | [2] | [3] | [4]

O=C([C@@H]1[C@@H](CO)[C@@H]2Cn3c(cccc3=O)[C@@H]2N1CCC(F)(F)F)N1CCCCC1
inactive: [1] | [2] | [3] | [4]

Cc1cccc(N2CCN(C(=O)C3CCC(=O)N3C(C)C)CC2C)c1 (stereo not given)
inactive: [1] | [2] | [3] | [4]

C[C@H](CO)N1C[C@H](C)[C@H](CN(C)S(=O)(=O)c2ccc(F)cc2)Oc2ccc(NS(=O)(=O)c3ccc(Cl)cc3)cc2C1=O
inactive: [1] | [2] | [3] | [4]

COc1ccc(CN(C)C[C@@H]2Oc3ccc(NC(=O)C4CC4)cc3C(=O)N([C@H](C)CO)C[C@H]2C)cc1
inactive: [1] | [2] | [3] | [4]

Cc1ccc(NC(=O)C2(C)CCN2C(=O)CCC2CCCC2)cc1C (stereo not given)
inactive: [1] | [2] | [3] | [4]

O=C(C[C@@H]1CC[C@H]2[C@@H](COC[C@@H](O)CN2C(=O)Nc2ccc(Cl)cc2)O1)NCCc1ccncc1
inactive: [1] | [2] | [3] | [4]

CCCN(C)C[C@H]1OCCCC[C@@H](C)Oc2ccc(NC(=O)NC(C)C)cc2C(=O)N([C@@H](C)CO)C[C@H]1C
inactive: [1] | [2] | [3] | [4]

C[C@H]1CN([C@@H](C)CO)C(=O)c2cccc(NS(C)(=O)=O)c2O[C@H]1CN(C)C(=O)Nc1ccc2c(c1)OCO2
inactive: [1] | [2] | [3] | [4]

C[C@@H]1CN([C@@H](C)CO)C(=O)c2cc(-c3ccc(C#N)cc3)cnc2O[C@@H]1CN(C)C(=O)Nc1ccc(F)cc1
inactive: [1] | [2] | [3] | [4]

Cc1cc(C(=O)Nc2ccc3c(c2)C(=O)N(C)[C@@H]2CC[C@@H](CC(=O)N[C@@H](C)c4ccccc4)O[C@@H]2CO3)no1
inactive: [1] | [2] | [3] | [4]

O=C(Nc1ccc(F)cc1)N1C[C@H]2[C@@H](c3ccccc31)[C@@H](CO)N2Cc1cocn1
inactive: [1] | [2] | [3] | [4]
